This note sets out measurements from PubChem BioAssay (NCATS).

Results filed as inconclusive are left out. Activity calls are given as the source filed them. Calls come from the whole dose curve; as a rule, active = well fitted inhibition curve with a large enough effect; inconclusive = small, poorly fitted or top-dose-only effect; inactive = flat fitted curve, though single readings scatter.

For the first assay, the system named is HACAT. The experiment in a line: qHTS assay to identify novel small-molecules to repurpose for Merkel cell carcinoma treatment (AID 1296009). Note: nearly all actives have a fitted effect of over 60% in size. To be noted: MCC and control cell lines, CellTiter-Glo viability, 72 h; at 44.8 µM (top of the series) unless noted. In outline:
(§1)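 Cell viability, measured as CellTiter-Glo luminescence, was normalized between DMSO and no-cell wells. The cells had been exposed to 8- or 11-point compound dilutions for 72 hr at 37 degree celsius.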
(In general: Quantitative high-throughput screening tests each substance at several concentrations.)
Turning to `Cn1c(=O)c2c(ncn2CC(O)CO)n(C)c1=O` (stereo not given), the molecule was called inactive.
Take `CN(CCOc1ccc(CC2SC(=O)NC2=O)cc1)c1ccccn1` (stereo not given): the result was inactive.
The same measure, in the same setting: next, `CCc1cc(C(N)=S)ccn1`: “inactive”; `COCCCOc1cc(C[C@@H](C[C@H](N)[C@@H](O)C[C@H](C(=O)NCC(C)(C)C(N)=O)C(C)C)C(C)C)ccc1OC`: “inactive”.
Still for that read-out and setting: next, `CCN(C)C(=O)Oc1cccc([C@H](C)N(C)C)c1`: “inactive”; `CCn1cc(C(=O)O)c(=O)c2cc(F)c(N3CCNCC3)nc21`: “inactive”; `CC[C@H](NC(C)C)[C@H](O)c1ccc(O)c2[nH]c(=O)ccc12`: “inactive”.
The same measure, in the same setting: next, `CC(C)OC(=O)C(C(=O)OC(C)C)=C1SC=CS1`: “inactive”; `COc1ccc(-c2ccc3cc(C(=O)O)ccc3c2)cc1C12CC3CC(CC(C3)C1)C2`: “inactive”.
Consider `CCOC(=O)c1ccc(OC(=O)CCCCCN=C(N)N)cc1`, for which the result was inactive.
For `O=S(=O)(c1cccc2cnccc12)N1CCCNCC1`, the outcome was inactive.

The subject of another assay is HEK293T. The description is as above. The conditions noted are these: MCC and control cell lines, CellTiter-Glo viability, 72 h; at 44.8 µM (top of the series) unless noted. In outline:
as §1
(In ATP-based viability assays light output follows the ATP content of the culture.)
With `CCCN[C@H]1CCc2nc(N)sc2C1`, the molecule was classed as inactive.
The same measure, in the same setting: as for `O=C(N[C@H](CO)[C@H](O)c1ccc([N+](=O)[O-])cc1)C(Cl)Cl`, the entry is “inactive”.
With `O=C(O)c1cn(C2CC2)c2cc(N3CCNCC3)c(F)cc2c1=O`, the call was inactive.
Same read-out and setting: next, `O=C(O)CCn1c2c(c3ccccc31)C[C@H](NS(=O)(=O)c1ccc(F)cc1)CC2`: “inactive”; `Cc1noc(NS(=O)(=O)c2ccc(N)cc2)c1C`: “inactive”.
The same measure, in the same setting: next, `CCn1cc(C(=O)O)c(=O)c2cc(F)c(N3CCN(C)CC3)cc21`: “inactive [at 17.4 µM]”.
`O=C(O)CSCC(=O)NC1CCSC1=O` (stereo not given): the result was inactive.
Same read-out and setting: as for `CO[C@@H]1[C@@H](OC(N)=O)[C@@H](O)[C@H](Oc2ccc3c(O)c(NC(=O)c4ccc(O)c(CC=C(C)C)c4)c(=O)oc3c2C)OC1(C)C`, the entry is “inactive”; as for `CCOc1cc(N)c(Cl)cc1C(=O)NCC1CN(Cc2ccc(F)cc2)CCO1` (stereo not given), “inactive”; as for `O=NN(CCCl)C(=O)NC1CCCCC1`, “inactive”.
On the same count and under the same terms, next, `CN(CCOc1ccc(CC2SC(=O)NC2=O)cc1)c1ccccn1` (stereo not given): “inactive”; `CCc1cc(C(N)=S)ccn1`: “inactive”.
On the same count and under the same terms, as for `COCCCOc1cc(C[C@@H](C[C@H](N)[C@@H](O)C[C@H](C(=O)NCC(C)(C)C(N)=O)C(C)C)C(C)C)ccc1OC`, the entry is “inactive”; as for `CCN(C)C(=O)Oc1cccc([C@H](C)N(C)C)c1`, “inactive”; as for `CCn1cc(C(=O)O)c(=O)c2cc(F)c(N3CCNCC3)nc21`, “inactive”.
Regarding `CC[C@H](NC(C)C)[C@H](O)c1ccc(O)c2[nH]c(=O)ccc12`, the molecule was called inactive.
Still for that read-out and setting: next, `CCOC(=O)c1ccc(OC(=O)CCCCCN=C(N)N)cc1`: “inactive”; `O=S(=O)(c1cccc2cnccc12)N1CCCNCC1`: “inactive”; `COc1ccc2c(c1)c(CC(=O)OCC(=O)O)c(C)n2C(=O)c1ccc(Cl)cc1`: “inactive”.
